We go through eight sequences from article PMC8384837, “Expanding the binding specificity for RNA recognition by a PUF domain”.

Holding throughout (experiment): yeast three-hybrid, YBZ-1, SC-Leu-His + 0.5 mM 3-AT, 4 days
Common to all, as to conditions: tags: N-Gal4 AD-HA kept; label: inside an RPR1-promoter hybrid RNA with tandem MS2 sites; ssRNA

In one assay the target is PUM1 PUF domain R3-PWG (Homo sapiens, UniProt Q14671 828-1176, C935P;R936W;Q939G). The gist of the method:
(§1)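 Sequencing with Illumina followed PCR amplification of the repeat regions from transformants grown four days on SC-Leu (input) or SC-Leu-His + 0.5 mM 3-AT (selection). The transformants were strain YBZ-1 with a LexA–MS2 coat fusion and a HIS3 reporter, carrying Pumilio-1 PUF domain libraries and matching RNA elements. The interaction score is the log change in variant frequency from input to selection, computed in log2 with a pseudocount of 1 for absent variants.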

The next assay has as its target PUM1 PUF domain R3-TRA (Homo sapiens, UniProt Q14671 828-1176, C935T;Q939A). In short, it runs like this:
as §1

A further assay concerns the target PUM1 PUF domain R3-AWG (Homo sapiens, UniProt Q14671 828-1176, C935A;R936W;Q939G). In short, it runs like this:
as §1

In another assay the target is PUM1 PUF domain R4-GRG (Homo sapiens, UniProt Q14671 828-1176, N971G;H972R;Q975G). In short, it runs like this:
as §1

The target of the next assay is PUM1 PUF domain R8-NFV (Homo sapiens, UniProt Q14671 828-1176, Y1123F;Q1126V). The gist of the method: as §1
The target in another assay is PUM1 PUF domain R8-RFC (Homo sapiens, UniProt Q14671 828-1176, N1122R;Y1123F;Q1126C). The gist of the method: as §1
Another assay deals with T1, PUM1 PUF domain R6-GRQ (Homo sapiens, UniProt Q14671 828-1176, N1043G;Y1044R).
T1 sequence: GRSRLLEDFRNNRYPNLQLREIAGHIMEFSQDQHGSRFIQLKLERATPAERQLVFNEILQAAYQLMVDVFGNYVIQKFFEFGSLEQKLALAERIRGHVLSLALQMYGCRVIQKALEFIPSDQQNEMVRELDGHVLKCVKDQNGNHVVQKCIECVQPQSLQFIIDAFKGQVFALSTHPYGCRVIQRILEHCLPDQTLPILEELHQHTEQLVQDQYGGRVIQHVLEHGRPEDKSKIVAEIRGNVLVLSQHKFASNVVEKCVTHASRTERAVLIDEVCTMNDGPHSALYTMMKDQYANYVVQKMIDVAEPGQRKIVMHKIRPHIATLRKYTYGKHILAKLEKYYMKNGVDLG
The gist of the method: as §1

The target of another assay is PUM1 PUF domain R1-KYI (Homo sapiens, UniProt Q14671 828-1176, S863K;R864Y;Q867I). In short, it runs like this:
as §1

The target in another assay is PUM1 PUF domain R7-LNA (Homo sapiens, UniProt Q14671 828-1176, S1079L;E1083A). In short, it runs like this:
as §1

The target in a further assay is PUM1 PUF domain R7-GGR (Homo sapiens, UniProt Q14671 828-1176, S1079G;N1080G;E1083R). The gist of the method: as §1

For “GGCUAGAACUAGUGGAUCCCCCGGCGCCCGGCGGCUCGAGCCCGGGUAAGUGUAAUUAGUCUGCAUGCCGCCGGGCGCCAUGCCUGCAGGUCGACUCUAGAAAACAUG”, the values for the binding signal in the assay with PUM1 PUF domain R3-PWG, with PUM1 PUF domain R3-TRA and with PUM1 PUF domain R3-AWG were 2.22 log2 enrichment (interaction score), 0.43 log2 enrichment (interaction score) and 0.35 log2 enrichment (interaction score), respectively.

Take “GGCUAGAACUAGUGGAUCCCCCGGCGCCCGGCGGCUCGAGCCCGGGUAAGUGUAUAUAGUCUGCAUGCCGCCGGGCGCCAUGCCUGCAGGUCGACUCUAGAAAACAUG”: the binding signal with PUM1 PUF domain R4-GRG was 2.09 log2 enrichment (interaction score).

In the case of “GGCUAGAACUAGUGGAUCCCCCGGCGCCCGGCGGCUCGAGCCCGGGUAAGUGUAAAUAGUCUGCAUGCCGCCGGGCGCCAUGCCUGCAGGUCGACUCUAGAAAACAUG”, the binding signal with PUM1 PUF domain R3-PWG is 4.24 log2 enrichment (interaction score); with PUM1 PUF domain R8-NFV, 3.02 log2 enrichment (interaction score); with PUM1 PUF domain R3-TRA, 3.6 log2 enrichment (interaction score); with PUM1 PUF domain R3-AWG, 3.6 log2 enrichment (interaction score); with PUM1 PUF domain R4-GRG, 5.19 log2 enrichment (interaction score); with PUM1 PUF domain R8-RFC, 4.53 log2 enrichment (interaction score). Also, in the assay with PUM1 PUF domain R6-GRQ, the binding signal is 3.49 log2 enrichment (interaction score).

In the case of “GGCUAGAACUAGUGGAUCCCCCGGCGCCCGGCGGCUCGAGCCCGGGUAAGUGUAAGUAGUCUGCAUGCCGCCGGGCGCCAUGCCUGCAGGUCGACUCUAGAAAACAUG”, the binding signal with PUM1 PUF domain R3-PWG was 2.38 log2 enrichment (interaction score); with PUM1 PUF domain R3-TRA it was 0.89 log2 enrichment (interaction score); with PUM1 PUF domain R3-AWG, 0.66 log2 enrichment (interaction score).

In the case of “GGCUAGAACUAGUGGAUCCCCCGGCGCCCGGCGGCUCGAGCCCGGGUAAGCGUAAAUAGUCUGCAUGCCGCCGGGCGCCAUGCCUGCAGGUCGACUCUAGAAAACAUG”, in the assay with PUM1 PUF domain R8-RFC, the binding signal was 5.87 log2 enrichment (interaction score).

For the sequence “GGCUAGAACUAGUGGAUCCCCCGGCGCCCGGCGGCUCGAGCCCGGGUAAGUGUAAAUCGUCUGCAUGCCGCCGGGCGCCAUGCCUGCAGGUCGACUCUAGAAAACAUG”, the binding signal in the assay with PUM1 PUF domain R1-KYI was 4.65 log2 enrichment (interaction score).

On to “GGCUAGAACUAGUGGAUCCCCCGGCGCCCGGCGGCUCGAGCCCGGGUAAGUGUACAUAGUCUGCAUGCCGCCGGGCGCCAUGCCUGCAGGUCGACUCUAGAAAACAUG”, for which, in the assay with PUM1 PUF domain R4-GRG, the binding signal was 0.59 log2 enrichment (interaction score).

With “GGCUAGAACUAGUGGAUCCCCCGGCGCCCGGCGGCUCGAGCCCGGGUAAGUUUAAAUAGUCUGCAUGCCGCCGGGCGCCAUGCCUGCAGGUCGACUCUAGAAAACAUG”, the binding signal with PUM1 PUF domain R7-LNA is 4.5 log2 enrichment (interaction score); in the assay with PUM1 PUF domain R7-GGR it was 3.28 log2 enrichment (interaction score).
